Data on 8 compounds can be found in PubChem BioAssay AID493169 (National Center for Advancing Translational Sciences (NCATS), 2011).

Results filed as inconclusive are left out. Where a call stands in place of a potency, no number is given. Activity calls are given as the source filed them. Calls come from the whole dose curve; as a rule, active = well fitted inhibition curve with a large enough effect; inconclusive = small, poorly fitted or top-dose-only effect; inactive = flat fitted curve, though single readings scatter.
Potency is the fitted concentration of half-maximal effect.

A short description of the assay: CHOP2 Reporter Counterscreen Assay for Inhibitors of Ubiquitin-specific Protease USP2a.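 Note: activated enterokinase alone at 50 pM in a cell-free format rather than USP2a or CHOP2; nearly all actives have a fitted effect of over 55% in size.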 Particulars: purified enterokinase, fluorogenic substrate, 485/531 nm; series mostly up to 38.3 µM. Put shortly: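 Cell-free counterscreen with pre-activated enterokinase alone (50 pM final) in 20mM Tris-HCl pH 8.0, 2mM CaCl2, 2mM beta-mercaptoethanol, 0.05% CHAPS; compound preincubation 30 min RT, reporter substrate 25nM final, fluorescence read after 10 min (Ex 485/Em 531).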
A general note: A counterscreen serves to expose hits that act by an unwanted route or on another target.
Turning to `CCOc1ccccc1N(CC(=O)NC(C)(C)C)C(=O)c1ccc(CN2CCOCC2)o1`, the Potency result is “inactive”.

Consider `O=C(OCc1ccccc1)C1CCCN1C(=O)c1cccs1` (stereo not drawn), for which the Potency entry is “inactive”.

Regarding `Cc1ccc(/C=C2/SC(=S)N(c3ccc(S(=O)(=O)Nc4nccs4)cc3)C2=O)cc1`, the Potency was 12.6 µM (active).

Take `Cc1ccc(C(=O)N/C(=C/c2ccco2)C(=O)Nc2cccc(C(=O)O)c2)cc1`: the Potency was 10 µM (active).

On to `Nc1ccc2nc(-c3ccc(N)c(Cl)c3)[nH]c2c1`, for which the Potency entry is “inactive”.

Turning to `O=S(=O)(c1cc(Cl)ccc1Cl)N1CCNCC1`, the Potency result is “inactive”.

For `O=C(NC1CCCCC1)C(c1ccco1)N(C(=O)c1csnn1)c1cccc(F)c1` (stereo not drawn), the Potency result was “inactive”.

`Cc1ccc(C(=O)N(c2c(C)n(C)n(-c3ccccc3)c2=O)C(C)C)cc1`: the Potency result is “inactive”.
